High-throughput results as filed in PubChem.
Hits are enriched below; roughly 11% of the tested compounds scored in any of these assays.
USP30 inh: inhibitors of human USP30 deubiquitinase; purified USP30, Ub-rhodamine cleavage fluorescence; Q70CQ3; inhibition, % at 25 µM; 47,000 tested, 5.3% active
USP28 inh: human USP28 deubiquitinase inhibition. Q96RU2. purified USP28, Ub-rhodamine cleavage fluorescence, 30 min. inhibition, % at 25 µM. 47,000 tested, 3% active. AID 1645857
USP17 block: inhibitors of human USP17 deubiquitinase | purified USP17, Ub-rhodamine cleavage fluorescence, 3 h | 47,000 tested, 6.5% active | inhibition, % at 50 µM | A8MUK1
Target sequence (A8MUK1 whole entry, looked up): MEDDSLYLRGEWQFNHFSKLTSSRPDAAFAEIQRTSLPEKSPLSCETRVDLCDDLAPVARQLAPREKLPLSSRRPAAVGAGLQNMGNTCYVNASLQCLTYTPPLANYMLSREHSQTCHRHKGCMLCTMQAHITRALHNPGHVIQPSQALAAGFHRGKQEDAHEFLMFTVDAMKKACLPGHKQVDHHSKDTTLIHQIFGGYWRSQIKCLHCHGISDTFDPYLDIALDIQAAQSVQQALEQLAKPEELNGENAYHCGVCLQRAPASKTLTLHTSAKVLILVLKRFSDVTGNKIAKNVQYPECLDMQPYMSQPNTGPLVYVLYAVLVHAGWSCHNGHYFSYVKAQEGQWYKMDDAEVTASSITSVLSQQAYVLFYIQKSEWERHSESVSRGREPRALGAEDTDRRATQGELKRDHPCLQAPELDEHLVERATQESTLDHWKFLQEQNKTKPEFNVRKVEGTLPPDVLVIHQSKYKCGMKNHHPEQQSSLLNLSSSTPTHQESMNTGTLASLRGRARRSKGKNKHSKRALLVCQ
* hit, by the source's call. Cut-off read from the data, not from the text of the source: active = inhibition above about 30%; inactive = the rest.

COc1nn(C)cc1C(=O)N1CCC(C(=O)Nc2ccc(Cl)cc2Cl)CC1 was read as USP30 inh -4.4, USP28 inh 23.0 and USP17 block -14.7.
For O=C(c1cn(-c2cc(N3CCCCC3)ncn2)cn1)N1CCCCC1 the results were USP30 inh 20.5, USP28 inh 16.1 and USP17 block -3.7.
CC1CCN(C(=O)Cn2cc(SCC(=O)Nc3ccc4c(c3)OCCO4)c3ccccc32)CC1 was read as USP30 inh 5.7, USP28 inh 37.6* and USP17 block -0.1.
Screening COc1cccc(-c2noc(-c3occc3Br)n2)c1 returned USP30 inh 3.8, USP28 inh 29.8 and USP17 block 39.6*.
Screening Cc1ccc2c(c1)N(Cc1nc(-c3ccc(F)cc3)no1)C(=O)CO2 returned USP30 inh -25.5, USP28 inh 51.1* and USP17 block -12.2.
`COCCNC(=O)c1nc2c(o1)CN(CC1CC1)C2` gave USP30 inh -39.6, USP28 inh -9.6 and USP17 block -165.4.
Screening CC(=O)Nc1ccc(S(=O)(=O)Nc2ccc(OCc3ccccc3)cc2)cc1 returned USP30 inh 27.5, USP28 inh 20.6 and USP17 block 18.7.
COc1cc2cc3c(c(O)c2c(O)c1-c1c(OC)cc2cc4c(c(O)c2c1O)C(=O)OC1CC(C)OC41)C(=O)OC1CC(C)OC31 (configuration not stated) was read as USP30 inh -62.3, USP28 inh 6.7 and USP17 block 60.5*.
For COc1cc(-c2cnc3c(NC(C)=O)cc(-c4cccnc4)cn23)cc(OC)c1OC the results were USP30 inh 2.3, USP28 inh 0.1 and USP17 block -1.0.
CCCCOc1ccc(C(=O)Oc2ccc(-n3cnnn3)cc2)cc1 was read as USP30 inh 22.1, USP28 inh 25.4 and USP17 block 6.9.
`O=c1[nH]c(-c2ccccn2)nc2c1CCN(Cc1cccn1-c1ccncc1)C2` gave USP30 inh -37.0, USP28 inh -29.1 and USP17 block -66.1.
Cn1c(=O)cc(SCC(=O)N2CCN(c3ccc([N+](=O)[O-])cc3)CC2)c2ccccc21 was read as USP30 inh inactive, USP28 inh -175.6 and USP17 block -101.6.
COc1cccc(C2c3[nH]c4ccccc4c3C[C@H]3C(=O)N(CCCc4ccccc4)CC(=O)N23)c1 (some centres not stated) was read as USP30 inh -101.9, USP28 inh -25.9 and USP17 block -17.1.
`Cc1cccc(C(C)C)c1NC(=O)Cn1c(COc2ccccc2)nc2ccccc21` gave USP30 inh 21.5 and USP28 inh 3.2.
For CCNC(=O)c1cccc(NC(=O)c2cc(Cl)c3c(c2)OCO3)c1 the results were USP30 inh -7.1, USP28 inh 31.3* and USP17 block 0.0.
Screening O=c1[nH]ccc(=S)[nH]1 returned USP30 inh 25.9, USP28 inh 4.6 and USP17 block 7.5.
Screening COCC1CN(C(=O)c2cccn2C)Cc2cn(CC3CC3)nc21 (configuration not stated) returned USP30 inh 16.8, USP28 inh 1.4 and USP17 block 11.8.
N#Cc1ccc(NC(=O)COC(=O)c2ccccc2Nc2ccccc2)cc1 was read as USP30 inh 5.5, USP28 inh 27.4 and USP17 block 34.1*.
`COc1ccc(NC(=O)CSC2=NC3(CCCCC3)Nc3ccccc32)c(OC)c1` gave USP30 inh -24.3, USP28 inh -4.1 and USP17 block 1.5.
`Cn1nc(C2CCN(C(=O)Cc3cccc(F)c3)CC2)c2nccnc21` gave USP30 inh -9.0, USP28 inh 7.4 and USP17 block 33.7*.
Cc1cccc(N2CCN(C(=O)NCc3ccccc3)CC2)c1C was read as USP30 inh 16.1, USP28 inh 4.3 and USP17 block 19.8.
Screening Cc1nccn1-c1cncc(C2CCCN2c2ncccn2)n1 (configuration not stated) returned USP30 inh -16.7, USP28 inh -15.3 and USP17 block -37.5.
Cc1ncc(-c2ccccn2)c(-c2ccc(CNC(=O)c3cccnc3)cc2)n1 was read as USP30 inh -34.9, USP28 inh -19.9 and USP17 block -24.5.
`O=C(Cc1cccc2ccccc12)N1CCC(Cc2ccccc2)CC1` gave USP30 inh 43.9*, USP28 inh 4.1 and USP17 block 20.2.
`COc1cccc(-n2ccn3cc(-c4ccc5c(c4)OCO5)nc3c2=O)c1` gave USP30 inh -405.3 and USP28 inh -76.2.
`Cc1ccc(CNC(=O)CCCn2c(=O)c3ccccc3n(CC(=O)Nc3cc(C)[nH]n3)c2=O)cc1` gave USP30 inh 4.2, USP28 inh 0.1 and USP17 block 0.8.
`COc1ccc(N2CCN(C(=O)CN3C(=O)NC(Cc4ccccc4)(c4ccccc4)C3=O)CC2)cc1` (configuration not stated) gave USP30 inh 17.9, USP28 inh 14.6 and USP17 block 18.1.
COc1ccc(C(=O)Nc2cc(F)c3nc(N4CCOCC4)ccc3c2)c(OC)c1 was read as USP30 inh -126.7, USP28 inh -0.3 and USP17 block 73.4*.
Screening COc1ccc(N2CCN(Cc3cc[nH]c(=O)c3)CC2)cc1 returned USP30 inh 0.2, USP28 inh -1.6 and USP17 block -5.9.
Screening O=C(Nc1cc(-c2cccnc2)no1)c1ccc(F)c(F)c1 returned USP30 inh -101.8, USP28 inh 37.9* and USP17 block 64.5*.
For C[C@]12CCC3=C(C(=O)c4occ5c4[C@]3(C)C3OC3C5O)C1CCC2=O (some centres not stated) the results were USP30 inh -13.2, USP28 inh -4.9 and USP17 block -3.3.
For O=C(NCCc1c[nH]c2ccccc12)c1noc2c1CCc1sccc1-2 the results were USP30 inh -55.1, USP28 inh 22.4 and USP17 block 31.9*.
Screening CC(NC(=O)COc1ccc2ccccc2c1)C(=O)O (configuration not stated) returned USP30 inh 1.5, USP28 inh -7.5 and USP17 block 0.1.
For COC(=O)C1=CO[C@@H](C)[C@H]2C[n+]3ccc4c([nH]c5ccccc54)c3C[C@H]12 the results were USP30 inh -77.0, USP28 inh -12.6 and USP17 block -20.8.
For CC1=C(c2ccc(C)c(C)c2)S(=O)(=O)NC1=NCC(=O)NCc1ccccc1 the results were USP17 block 28.0.
Screening CCOc1ccccc1NC(=O)Nc1cccn2ncnc12 returned USP30 inh 18.6, USP28 inh 6.9 and USP17 block 0.3.
Screening O=C(COc1ccc(Cl)cc1Cl)NCCCc1ccccc1 returned USP30 inh 32.4*, USP28 inh 15.6 and USP17 block 4.6.
Screening COc1ccccc1CNC(=O)c1[nH]cnc1C(=O)NCCc1c[nH]c2ccccc12 returned USP30 inh -0.8, USP28 inh 0.5 and USP17 block -15.9.
O=C(NCC1COCCO1)c1ccc(-n2cccn2)c(C#Cc2cccnc2)c1 (configuration not stated) was read as USP30 inh 16.9, USP28 inh 7.3 and USP17 block 5.7.
